Assay results from PubChem BioAssay AID504558 (Broad Institute, 2011).
The whole screen tested about 350,000 compounds, of which about 2,400 (0.69%) were called active. Rule as the data show it: active = inhibition above about 41%; inconclusive = no clear call, values can overlap the other calls; inactive = below that. The sample as a whole holds a higher share of actives than the screen did.

Experiment: blockers of LMP1-induced NF-kB reporter signal – cell-based, luminescence, single point, primary screen (AID 504558);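 also: 0% = neutral control wells and 100% = reference inhibitor control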
Conditions: LMP1-induced NF-kappaB luciferase reporter cells, at 12.5 µM, stronger effect = higher value

inhibition, inactive:
Cc1ccc(-c2cc(N)on2)cc1 -11.1%, COc1ccc(C(=O)NC2=NCCS2)c(OC)c1 14.4%, COc1ccc(CN2C(=O)C(CC(=O)NC3CCCCC3)CC(C(=O)N3CCOCC3)=C2C)cc1 (centres undefined) 1.44%, COc1ccc(OC)c(NC(=O)C2CCCN2S(=O)(=O)c2ccc3c(c2)CC(C)N3C(C)=O)c1 (centres undefined) 1.47%, Cc1ccc(Cc2c(-c3ccc(C)cc3)nc3c4ccccc4ccn23)cc1 -19.4%, COc1ccc(CCNC(=O)C2CCCN2C(=O)Nc2ccccc2)cc1OC (centres undefined) -0.848%, COc1ccc(OC)c(-c2csc(-c3cccs3)n2)c1 0.747%, O=C(C1=C[C@H](c2ccc(C(F)(F)F)cc2)C[C@H](OCc2ccc(CO)cc2)O1)N1CCN(Cc2ccccc2)CC1 -10.6%, COc1cccc(/C=N\Nc2nncc(-c3ccccc3)n2)c1 -5.65%, COc1ccc(NC2CCCN(C(=O)c3ccccc3-c3ncc[nH]3)C2)cc1 (centres undefined) 1.54%, Cc1cccc(NC(=O)C2CCCN2S(=O)(=O)c2ccc(F)cc2)c1C (centres undefined) -1.63%, Cc1ccccc1NC(=O)Cc1nc(COC(=O)CNC(=O)c2ccc(Cl)cc2Cl)cs1 -5.79%, COc1ccc(NC(=O)N(C)C[C@H]2Oc3ncc(C#C[C@@H](C)O)cc3C(=O)N([C@H](C)CO)C[C@H]2C)cc1 3.12%, COC(=O)c1ccc(NCc2cc(O)ccc2O)cc1 -94.1%, COc1cc2ccc(C(C)=O)c(O)c2cc1OC 3.32%, CCn1c(/C=N/NC(=O)c2ccc(OC)cc2)nc2ccccc21 4.88%, COc1ccc(NC(=O)c2cc(=O)[nH]c3ccccc23)cc1S(=O)(=O)N1CCOCC1 -9.47%, O=C(c1ccc2nc(N3CCOCC3)sc2c1)N1CCN(c2ccc(Cl)cc2)CC1 3.45%, Cc1ccc([C@H]2C[C@H](O)[C@@H](n3cc(COC(=O)c4ccccc4)nn3)CN2C(=O)C2CCCCC2)cc1 7.15%, COc1ccc(-c2c(C#N)cnc(C)c2C)c(O)c1OC -4.81%, COCCCn1c(C(=O)NC2CCCCC2)cc2c(=O)n3cccc(C)c3nc21 1.22%, CC1CCCN(C(=O)CN2C(=O)c3ccccc3S2(=O)=O)C1 (centres undefined) -11.4%, COc1ccc(C(=O)OCC(=O)c2cc(C)n(CC3CCCO3)c2C)cc1[N+](=O)[O-] (centres undefined) 12.7%, O=C(OCC(=O)N1CCCCCC1)c1cccc(Cl)c1Cl -36.1%, COC(=O)c1sc(NC(=S)NC(=O)c2ccc(C)cc2)nc1C -2.09%, Cc1ccc(CCNC(=O)CN2C(=O)CSc3ccc(S(=O)(=O)N4CCOCC4)cc32)cc1 -9.19%, Cc1sc2nc(-c3ccccc3F)oc(=O)c2c1C 1.32%, C[C@@H]1CCCCO[C@H](CN(C)Cc2ccccc2)[C@@H](C)CN([C@H](C)CO)C(=O)c2cc(NS(=O)(=O)c3ccc(Cl)cc3)ccc2O1 -0.347%, C[C@H]1CN([C@@H](C)CO)C(=O)CCCn2cc(nn2)CO[C@@H]1CN(C)S(=O)(=O)c1ccc(-n2cccn2)cc1 4.52%, C[C@@H]1CN([C@@H](C)CO)C(=O)c2cc(Br)cnc2O[C@@H]1CN(C)C(=O)C1CCCCC1 -0.141%, CSc1ncnc2c1ncn2CCCNCC1CCCCC1 3.66%, CC1(c2cccc(N)c2)OCCO1 -20.7%, CCCN=C1N(C)C[C@@H]2[C@@H]3C(=O)N(Cc4ccccc4)C(=O)[C@@H]3[C@](C)(C(=O)OC)N12 -3.21%, CS(=O)(=O)N1CCN(C(=O)c2cc3ccccc3oc2=O)CC1 9.53%, C[C@H]1CN([C@@H](C)CO)C(=O)c2cc(-c3cccc(F)c3)cnc2O[C@@H]1CN(C)S(C)(=O)=O 5.8%, Cc1csc(NC(=O)c2ccc(-c3ccc(Cl)cc3Cl)o2)n1 5.23%, Nc1cc(=O)c2[nH]cnc2[nH]1 5.05%, O=C(CSc1ncn[nH]1)Nc1nc2c(F)c(F)c(F)cc2s1 -1.34%, COc1ccccc1C(=O)Nc1cccc(C(=O)N2CCOCC2)c1 -6.8%, C[C@H]1NS(=O)(=O)c2cc(Cl)ccc2O[C@@H]1c1ccccc1 -0.001%, Cc1ccc(OCCCC(=O)Nc2ccc3c(c2)OCCO3)cc1 8.28%, COc1cccc(-n2c(=S)[nH]c3c(oc4ccccc43)c2=O)c1 -10.2%, Cc1nc2ccccc2c(C(=O)O)c1-c1ccccn1 3.33%, Cc1cc2ccccc2n1CCC(=O)O 2.51%, CCOc1cccc(/C=C/c2ccc3ccccc3n2)c1OC(C)=O 17.6%, C=CCN1CCN(c2ccncc2S(=O)(=O)N2CCN(C)CC2)CC1 -2.07%, CC1=C(C(=O)N2CCOCC2)CC(CC(=O)NCCN2CCOCC2)C(=O)N1CCC1=CCCCC1 (centres undefined) 6.89%, Cc1cccc(C(=O)OCC(=O)Nc2sccc2C(N)=O)c1C -0.574%, COc1ccc(C(=O)N/N=C(\C)CC(=O)Nc2ccc(Cl)cn2)cc1 -1.25%, O[C@@H]1C[C@H](c2ccccc2)N(Cc2cccs2)C[C@H]1n1cc(C2CC2)nn1 -8.56%, O=C(c1cccs1)N1C[C@H](n2cc(C3CC3)nn2)[C@@H](O)C[C@@H]1c1ccccc1 5.6%, COc1ccc(S(=O)(=O)N2CCC(C(=O)NCCC(=O)NCCc3cccc(F)c3)CC2)cc1 6.77%, COC(=O)c1[nH]c2ccccc2c1NC(=O)CN1CCCc2ccccc21 -17.6%, COc1ccc(-c2nnc(NC(=O)CS(=O)(=O)c3ccc(Cl)cc3)o2)c(OC)c1 -10.8%, O=C(CNC(=O)C(c1ccccc1)c1ccccc1)N/N=C\c1ccc2c(c1)OCO2 -3.07%, Clc1cccc(-c2nc(NCC3CCCO3)c3ccccc3n2)c1 (centres undefined) -0.333%, COc1cc(CNC2CCCC2)c(Br)cc1OCc1ccccc1 -15.5%, COc1ccccc1-n1c(SCC(=O)Nc2ccc(Cl)cc2)nc(O)c(Cc2ccccc2)c1=O -7.65%, COc1cccc(OCC(=O)NCCS(=O)(=O)N2CCN(c3ccccc3)CC2)c1 1.31%, O=C(NCC(F)(F)F)c1ccc(S(=O)(=O)NCCc2ccc3c(c2)OCCO3)cc1 0.519%, C[C@H](CO)N1C[C@H](C)[C@@H](CN(C)Cc2ccc3c(c2)OCO3)OCc2cnnn2CCCC1=O 4.06%, CCC(=O)c1ccc(OCC(O)CN2CCN(c3cccc(C(F)(F)F)c3)CC2)cc1 (centres undefined) 1.92%, CCCCCCNC(=O)O[C@H]1CN(C(=O)OC(C)C)N(C(=O)OC(C)C)[C@@H]2CN(S(=O)(=O)c3ccc(C)cc3)C[C@]12O -5.81%, Cc1cc(C)n(-c2nnc(N3CCN(c4ccccc4)CC3)nn2)n1 -13.2%, Cc1cc(N/C=C\C(=O)c2ccc(Cl)c(Cl)c2)no1 -16.1%, COc1ccc(C2=NOC(COC(=O)c3ccc4ccccc4n3)C2)cc1 (centres undefined) 3.2%, Cc1cccc(Nc2nc(NCCO)nc(N3CCCC3)n2)c1 7.29%, Cc1ccc(-c2ccc(CN3C(C)C(=O)N(Cc4cn(CCC5OCCCO5)nn4)CCS3(=O)=O)cc2)cc1 (centres undefined) 3.6%, O=C(NCCOc1ccccc1)c1ccccc1F -2.63%, Cn1nc(N)c2ncc(C(Cl)(Cl)Cl)nc21 1.82%, O=C(Cc1ccccc1)NNC(=O)C1CCN(c2ncccn2)CC1 -1.53%, Nc1ccc(S(=O)(=O)NC(=O)c2ccccc2)cc1 5.43%, Cc1ccc(C(=O)NNC2=Nc3cc([N+](=O)[O-])ccc3OC2)cc1 -21.3%, O=C1CC[C@@H](C(=O)N2CSC[C@@H]2C(=O)Nc2ccc(C(F)(F)F)cc2)N1 -8.12%

inhibition, active:
COc1ccc(Nc2ncnc3ccc(Br)cc23)c(OC)c1 69.1%, CC[C@H]1CN2CCc3cc(OC)c(OC)cc3[C@@H]2C[C@@H]1C[C@H]1NCCc2cc(OC)c(OC)cc21 89.9%, CC(C)OC(=O)c1ccc(NCc2cc(O)ccc2O)cc1Cl 72.4%, Cc1nnc(N/N=C/c2ccccn2)[nH]c1=O 60.6%, Cc1ccnc(NC(=O)Cn2ccc([N+](=O)[O-])n2)c1 53.9%, CCOc1cc(/C=C(/C#N)c2ccc(Cl)cc2)cc(Cl)c1OCC(=O)O 43.8%, O=c1oc2ccccc2cc1-c1cn(-c2ccccc2)c(=S)[nH]1 73.5%, CCN(CC)c1ccc(/C=N/NC(=O)c2cnccn2)c(O)c1 66.9%, COc1ccc(C(=O)Nc2ccccc2C(=O)N/N=C/c2ccc(O)c(OC)c2)cc1 66.5%, C#Cc1cc(N2CCN(C(=O)c3ccoc3)CC2)n2nc(-c3cccc(Cl)c3)cc2n1 53.9%, CCOC(=O)/C(=C\c1ccc([N+](=O)[O-])cc1)C(=O)c1cc(C(C)=O)c(Nc2ccccc2)s1 55.7%, Cc1cc(N/N=C\c2ccc(Br)cc2)nc(-n2nc(C)cc2C)n1 47.1%, CCCCCCc1cc2cc(-c3nnc(-c4ccccc4)o3)c(=O)oc2cc1O 52%, CCOC(=O)c1c(C)[nH]c2c1-c1ccccc1C(=O)C2=O 92.7%, CNC(=O)c1csc(Cc2c(Cl)sc3ccc(Cl)cc23)n1 54.8%, Cc1ccc(-c2cn3cc(C)ccc3n2)cc1 82%, Cc1ccccc1-n1nc(C)c2cc(C(=O)NC3CC3)sc21 48.8%, CCN(Cc1ccncc1)C(=O)CCc1ccccc1 78.9%, COc1cccc(/C=C/C(=O)Nc2ccc3c(c2)OCCO3)c1 58.7%, O=C(OC12CC3CC(CC(C3)C1)C2)c1ccc(NCc2cc(O)ccc2O)cc1 44.1%
